In test [1] the target is Tyrosine-protein kinase Yes (Homo sapiens) (UniProt P07947). Put plainly: qHTS for small molecule inhibitors of Yes1 kinase: Primary Screen (AID 686947). Also: nearly all actives have a fitted effect of over 60% in size. Also: potency is read from the fitted curve at half-maximal effect. A digest of the protocol: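 Yes1 (4 nM) preincubated 20 min with compound, then 60 min room-temperature reaction with 0.1 mM ATP and 0.3 mg/mL poly(E4Y) in pH 7.5 Tris, 10 mM MgCl2. ADP measured by ADP-Glo luminescence, normalised to enzyme/no-enzyme controls.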
For orientation: qHTS replaces the single test concentration by a dilution series.

The nature of test [2]: qHTS for small molecule inhibitors of Yes1 kinase: Counter Assay (AID 686950).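 Also: no kinase present so only ADP-Glo detection of a fixed ADP amount is tested; luminescence from ADP-Glo reporting ADP in a fixed ATP and ADP mixture; series mostly up to about 77 µM.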 The method, boiled down:
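Enzyme-free ADP-Glo interference check: compounds were preincubated 20 min in buffer, then an ATP/ADP mix (0.08 mM ATP, 0.02 mM ADP final) was added for 60 min at room temperature before two-step ADP-Glo luminescence detection.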

Inconclusive results are not listed. Entries that show only a call come without a potency. The source made the active and inactive calls. Calls follow the shape of the dose curve; as a rule, active = well fitted curve in the direction sought with a large enough effect; inconclusive = small, poorly fitted or top-dose-only effect, or another doubt; inactive = no such curve, though single readings can be large; an effect the other way counts as inactive or inconclusive.

Tyrosine-protein kinase Yes (Homo sapiens), sequence (P07947 whole entry, looked up): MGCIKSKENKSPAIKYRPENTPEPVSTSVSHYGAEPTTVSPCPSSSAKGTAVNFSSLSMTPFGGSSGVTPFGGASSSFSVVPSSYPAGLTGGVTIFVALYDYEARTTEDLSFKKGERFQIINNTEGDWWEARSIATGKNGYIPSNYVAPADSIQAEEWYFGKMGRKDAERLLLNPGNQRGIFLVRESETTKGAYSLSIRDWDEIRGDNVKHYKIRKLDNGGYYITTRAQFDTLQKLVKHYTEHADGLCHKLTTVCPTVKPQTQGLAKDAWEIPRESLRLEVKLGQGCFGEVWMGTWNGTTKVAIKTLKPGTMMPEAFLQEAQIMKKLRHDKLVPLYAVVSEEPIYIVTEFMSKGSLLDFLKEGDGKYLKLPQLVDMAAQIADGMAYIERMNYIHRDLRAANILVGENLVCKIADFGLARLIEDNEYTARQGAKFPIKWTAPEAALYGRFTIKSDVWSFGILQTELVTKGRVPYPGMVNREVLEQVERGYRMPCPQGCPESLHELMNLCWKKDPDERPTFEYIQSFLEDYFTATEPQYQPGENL

For the compound `COc1cccc(-n2ncc3c(NN=Cc4cccc(F)c4)ncnc32)c1`, in test [1], the Potency is 0.146 µM (active). Besides, the compound was classed as inactive in test [2].

As for `CS(=O)(=O)c1ccc(Oc2nccc(-c3c(-c4ccc(F)cc4)ncn3C3CCNCC3)n2)cc1`, the Potency entry in test [1] was “inactive”. The outcome in test [2] was inactive.

With `CC(C)(CO)CNC(=O)c1ccc2[nH]c(O)c(N=Nc3ccc(S(N)(=O)=O)cc3)c2c1`, in test [1], the Potency was 2.32 µM (active). The result in test [2] was inactive.

On to `Nc1nc(-c2ccc3c(c2)C(=Cc2cc(Br)c(O)c(Br)c2)C(=O)N3)cs1`, for which the Potency in test [1] was 1.46 µM (active). Moreover, the compound was classed as inactive in test [2].

In the case of `NS(=O)(=O)c1ccc(N=Nc2c(O)[nH]c3ccc(C(=O)NCCCn4ccnc4)cc23)cc1`, in test [1], the Potency was 2.6 µM (active). Besides, the result in test [2] was inactive.

For the compound `CC(C)=Cc1cccc2[nH]c(O)c(N=Nc3ccc(S(N)(=O)=O)cc3)c12`, the Potency entry in test [1] was “inactive”. Moreover, in test [2], the compound was classed as inactive.

As for `COC(=O)Nc1nc2ccc(Oc3ccc(NC(=O)Nc4cc(C(F)(F)F)ccc4F)cc3)cc2s1`, in test [1], the Potency entry was “inactive”. Moreover, the compound was classed as inactive in test [2].

On to `O=C(OC1CNC(C#Cc2cc3ncnc(Nc4ccc(Cc5ccccc5)cc4)c3s2)C1)N1CCOCC1` (stereo not given), for which the Potency in test [1] is 2.07 µM (active). Moreover, the compound was classed as inactive in test [2].

Turning to `NS(=O)(=O)c1ccc(Nc2cc(-c3cccc(O)c3)[nH]n2)cc1`, in test [1], the Potency was 23.2 µM (active). The outcome in test [2] was inactive.

Consider `Nc1nccc(C#Cc2cncnc2Nc2ccc(OCc3cccc(F)c3)c(Cl)c2)n1`, for which the Potency result in test [1] was “inactive”. Also, the call in test [2] was inactive.
